The supplement of paper PMC10849652
Of roughly 8,800 targets only a part is listed; those with a hit were picked by preference. About 0.5% of all pairs of compound and target were hits.

Tests used:
Test in all cases: log2 fold change, soluble protein after heating vs DMSO (PISA); higher = thermal stabilisation; K562 lysate, 10 uM; active = over 0.2 and 3.5 SD of the protein, either way, in both replicates (recomputed)
erlotinib = compound: C#Cc1cccc(Nc2ncnc3cc(OCCOC)c(OCCOC)cc23)c1 [erlotinib]
How it was run: (§1)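 Following dounce homogenisation of K562 pellets in PBS pH 7.4 with 1 mM MgCl2, crude extract at 1 mg/mL protein was incubated for 30 min with 10 μM compound. Aliquots were then heated for 3 min over 48°C-58°C and pooled, NP-40 was added to 0.5% at 4°C, and soluble protein was recovered as the supernatant at 21,000xg for 90 min. Channel-sum-equalised TMTpro 16plex LC-MS/MS quantified this protein. Each value, from duplicates, is a log-two fold change in thermal stability relative to solvent controls.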

[1] = compound: C/C(=N\NC(=O)C1=CC(=CC=C1)S(=O)(=O)N2CCOCC2)/C3=C(C=CC(=C3)Cl)O
How it was run: as §1

[2] = compound: C1=CC(=CC=C1C2=NC3=C(N2)C=C(C=C3)C(=O)N)OC4=CC=C(C=C4)Cl
How it was run: as §1

[3] = compound: C1=CC2=C(C=CC(=C2)/C=C\3/C(=O)NC(=NCC4=CC=CS4)S3)N=C1
How it was run: as §1

[4] = compound: C1=CC2=NC=CN=C2C=C1/C=C/3\C(=O)NC(=O)S3
How it was run: as §1

[5] = compound: C1=CC=C(C=C1)C2=NC(=C(N2)C3=CC=NC=C3)C4=CC(=C(C=C4)Cl)O
How it was run: as §1

[6] = compound: C1=CC=C2C(=C1)C3=NNC4=CC=CC(=C43)C2=O
How it was run: as §1

[7] = compound: C1CCN(C1)C(=O)NC2=CC=CC(=C2)NC3=NC=C(C(=N3)NCCC4=CN=CN4)Br
How it was run: as §1

[8] = compound: C1CN(CCC1(CC2=CC=C(C=C2)Cl)N)C3=NC=NC4=C3C=CN4
How it was run: as §1

IRAK-1-4 Inhibitor I = compound: C1COCCN1CCN2C3=CC=CC=C3N=C2NC(=O)C4=CC(=CC=C4)[N+](=O)[O-] [IRAK-1-4 Inhibitor I]
How it was run: as §1

ibrutinib = compound: C=CC(=O)N1CCC[C@@H](n2nc(-c3ccc(Oc4ccccc4)cc3)c3c(N)ncnc32)C1 [ibrutinib]
How it was run: as §1

[9] = compound: CC(=O)c1cnc2ccc(-c3cc(Cl)c(O)c(Cl)c3)nc2c1N[C@H]1CC[C@H](CN(C)C)CC1
How it was run: as §1

ralimetinib = compound: CC(C)(C)Cn1c(N)nc2ccc(-c3[nH]c(C(C)(C)C)nc3-c3ccc(F)cc3)nc21 [ralimetinib]
How it was run: as §1

[10] = compound: CC(C)(O)CC(=O)NCCn1ccc2ncnc(Nc3ccc(Oc4cccc(C(F)(F)F)c4)c(Cl)c3)c21
How it was run: as §1

[11] = compound: CC(C)C1=C2N=C(C=C(N2N=C1)NCC3=CC=CC=C3)NCCCCCCN
How it was run: as §1

[12] = compound: CC1=C(C(CC(=O)N1)C2=CC=C(C=C2)C(F)(F)F)C(=O)NC3=C(C=C4C(=C3)C=NN4)F
How it was run: as §1

[13] = compound: CC1=C(C2=C(C=C1)C(=O)C3=CC=CC=C3N2CCCN)C
How it was run: as §1

[14] = compound: CC1=C(C=C(C=C1)NC(=O)C2=CC(=CC=C2)C(C)(C)C#N)NC3=CC4=C(C=C3)N=CN(C4=O)C
How it was run: as §1

[15] = compound: CC1=C(C=C(C=C1)NC(=O)C2=CC(=CC=C2)N(C)C)NC(=O)C3=CC=C(C=C3)O
How it was run: as §1

[16] = compound: CC1=CC=C(C=C1)SC2=C3C=C(SC3=CN=C2)C(=O)N
How it was run: as §1

Measured: log2 fold change

TRA2A (UniProt Q13595)
UniProt Q13595, sequence (Q13595 whole entry, looked up): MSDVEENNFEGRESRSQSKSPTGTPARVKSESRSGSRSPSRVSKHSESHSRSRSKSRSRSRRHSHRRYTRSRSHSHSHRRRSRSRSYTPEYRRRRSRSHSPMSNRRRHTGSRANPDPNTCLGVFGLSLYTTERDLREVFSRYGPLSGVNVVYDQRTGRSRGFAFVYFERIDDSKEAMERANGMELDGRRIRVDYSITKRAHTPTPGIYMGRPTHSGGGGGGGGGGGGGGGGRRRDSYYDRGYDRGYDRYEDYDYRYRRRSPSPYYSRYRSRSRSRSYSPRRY
inactive: erlotinib -0.164 | [1] -0.261 | [2] -0.092 | [3] -0.03 | [4] -0.137 | [5] 0.038 | [6] -0.024 | [7] 0.083 | [8] -0.234 | IRAK-1-4 Inhibitor I -0.102 | ibrutinib 0.127 | [9] -0.018 | ralimetinib -0.079 | [10] -0.013 | [11] 0.21 | [12] -0.027 | [13] 0.039 | [14] 0.056 | [15] 0.019 | [16] -0.007

TIMELESS (UniProt Q9UNS1)
inactive: erlotinib 0.023 | [1] 0.069 | [2] -0.083 | [3] -0.003 | [4] -0.002 | [5] -0.001 | [6] -0.068 | [7] -0.018 | [8] 0 | IRAK-1-4 Inhibitor I -0.032 | ibrutinib 0.011 | [9] -0.079 | ralimetinib 0.006 | [10] -0.053 | [11] -0.01 | [12] 0.011 | [13] -0.007 | [14] -0.01 | [15] 0.029 | [16] -0.027

TTC38 (UniProt Q5R3I4)
UniProt Q5R3I4, sequence (Q5R3I4 whole entry, looked up): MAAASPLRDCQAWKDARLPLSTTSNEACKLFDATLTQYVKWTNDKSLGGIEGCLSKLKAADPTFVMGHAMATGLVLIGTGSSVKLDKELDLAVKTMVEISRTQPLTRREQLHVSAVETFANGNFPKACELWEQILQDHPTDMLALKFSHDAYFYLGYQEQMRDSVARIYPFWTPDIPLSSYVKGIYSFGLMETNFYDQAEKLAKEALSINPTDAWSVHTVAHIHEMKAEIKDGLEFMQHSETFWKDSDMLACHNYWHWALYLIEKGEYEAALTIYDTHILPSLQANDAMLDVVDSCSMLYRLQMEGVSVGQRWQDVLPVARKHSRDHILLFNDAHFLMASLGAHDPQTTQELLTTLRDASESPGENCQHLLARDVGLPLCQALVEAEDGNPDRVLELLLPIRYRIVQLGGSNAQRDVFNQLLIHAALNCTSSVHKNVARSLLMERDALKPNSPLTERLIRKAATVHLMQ
inactive: erlotinib 0.037 | [1] 0.015 | [2] 0.009 | [3] 0.039 | [4] 0.007 | [5] 0.035 | [6] -0.022 | [7] -0.003 | [8] 0.068 | IRAK-1-4 Inhibitor I -0.004 | ibrutinib -0.049 | [9] 0.033 | ralimetinib 0.008 | [10] 0.007 | [11] -0.011 | [12] 0.005 | [14] -0.013 | [15] 0.067 | [16] 0.014
active: [13] 0.332

TPM3 isoform 2 (UniProt P06753)
UniProt P06753, sequence (P06753 whole entry, looked up): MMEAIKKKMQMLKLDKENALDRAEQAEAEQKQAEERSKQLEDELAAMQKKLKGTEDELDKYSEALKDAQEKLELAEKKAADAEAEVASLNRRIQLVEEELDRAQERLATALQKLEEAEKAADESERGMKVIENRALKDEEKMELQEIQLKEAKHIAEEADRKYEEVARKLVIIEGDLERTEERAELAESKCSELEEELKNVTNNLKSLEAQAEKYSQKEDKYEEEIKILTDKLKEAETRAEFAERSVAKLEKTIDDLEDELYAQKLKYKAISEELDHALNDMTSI
inactive: erlotinib -0.075 | [1] -0.007 | [2] -0.065 | [3] -0.008 | [4] 0.003 | [5] 0.004 | [6] 0.038 | [7] 0.039 | [8] -0.074 | IRAK-1-4 Inhibitor I -0.042 | ibrutinib 0.03 | [9] -0.007 | ralimetinib -0.02 | [10] 0.05 | [11] -0.034 | [12] -0.005 | [13] -0.019 | [14] -0.073 | [15] 0.002 | [16] -0.006

UCHL5 isoform 3 (UniProt Q9Y5K5)
UniProt Q9Y5K5, sequence (Q9Y5K5 whole entry, looked up): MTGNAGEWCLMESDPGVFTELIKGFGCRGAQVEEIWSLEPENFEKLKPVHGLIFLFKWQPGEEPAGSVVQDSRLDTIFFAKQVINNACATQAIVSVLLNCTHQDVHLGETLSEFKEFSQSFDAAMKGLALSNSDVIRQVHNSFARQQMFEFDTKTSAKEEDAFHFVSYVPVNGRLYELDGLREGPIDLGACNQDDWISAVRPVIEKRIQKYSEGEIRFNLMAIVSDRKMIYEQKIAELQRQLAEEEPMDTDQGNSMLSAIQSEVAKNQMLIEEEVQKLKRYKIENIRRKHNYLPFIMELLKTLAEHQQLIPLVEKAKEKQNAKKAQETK
inactive: erlotinib -0.015 | [1] -0.012 | [2] 0.015 | [3] -0.018 | [4] 0.01 | [5] -0.005 | [6] 0.001 | [7] 0 | [8] -0.014 | IRAK-1-4 Inhibitor I -0.018 | ibrutinib 0 | [9] -0.001 | ralimetinib 0.01 | [10] -0.008 | [11] 0.015 | [12] 0.014 | [13] 0.011 | [14] -0.029 | [15] 0.004 | [16] 0.012

TCF3 (UniProt P15923)
inactive: erlotinib 0.027 | [1] -0.028 | [2] 0.067 | [3] 0.004 | [4] 0.016 | [5] 0.011 | [6] 0.07 | [7] -0.005 | [8] 0.022 | IRAK-1-4 Inhibitor I 0.04 | ibrutinib 0.001 | [9] 0.027 | ralimetinib 0.014 | [10] -0.028 | [11] -0.005 | [12] -0.034 | [13] -0.074 | [14] -0.061 | [15] -0.045 | [16] -0.016

TERF2IP (UniProt Q9NYB0)
UniProt Q9NYB0, sequence (Q9NYB0 whole entry, looked up): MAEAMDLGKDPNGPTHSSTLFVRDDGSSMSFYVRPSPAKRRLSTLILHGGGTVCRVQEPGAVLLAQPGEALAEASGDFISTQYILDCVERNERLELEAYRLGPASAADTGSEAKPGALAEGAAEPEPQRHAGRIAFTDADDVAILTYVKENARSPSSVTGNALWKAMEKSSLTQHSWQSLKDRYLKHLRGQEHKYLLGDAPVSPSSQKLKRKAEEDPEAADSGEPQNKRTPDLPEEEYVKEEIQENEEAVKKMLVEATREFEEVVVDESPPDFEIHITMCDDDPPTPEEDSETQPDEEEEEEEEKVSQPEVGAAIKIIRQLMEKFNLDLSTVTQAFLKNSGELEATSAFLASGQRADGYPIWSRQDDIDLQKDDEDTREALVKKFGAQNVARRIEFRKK
inactive: erlotinib -0.003 | [1] 0.025 | [2] 0.03 | [3] -0.054 | [4] -0.023 | [5] -0.001 | [6] 0.005 | [7] 0.019 | [8] 0.029 | IRAK-1-4 Inhibitor I 0.009 | ibrutinib 0.02 | [9] -0.012 | ralimetinib 0.025 | [10] -0.049 | [11] -0.047 | [12] 0.004 | [13] -0.004 | [14] -0.008 | [15] -0.005 | [16] 0.003

TELO2 (UniProt Q9Y4R8)
inactive: erlotinib 0.023 | [1] 0.006 | [2] -0.035 | [3] 0.025 | [4] 0.048 | [5] 0 | [6] 0.011 | [7] -0.031 | [8] 0.002 | IRAK-1-4 Inhibitor I 0.009 | ibrutinib -0.023 | [9] 0 | ralimetinib 0.019 | [10] -0.052 | [11] 0.002 | [12] 0.029 | [13] -0.015 | [14] 0.006 | [15] 0.014 | [16] 0.017

TTI2 (UniProt Q6NXR4)
UniProt Q6NXR4, sequence (Q6NXR4 whole entry, looked up): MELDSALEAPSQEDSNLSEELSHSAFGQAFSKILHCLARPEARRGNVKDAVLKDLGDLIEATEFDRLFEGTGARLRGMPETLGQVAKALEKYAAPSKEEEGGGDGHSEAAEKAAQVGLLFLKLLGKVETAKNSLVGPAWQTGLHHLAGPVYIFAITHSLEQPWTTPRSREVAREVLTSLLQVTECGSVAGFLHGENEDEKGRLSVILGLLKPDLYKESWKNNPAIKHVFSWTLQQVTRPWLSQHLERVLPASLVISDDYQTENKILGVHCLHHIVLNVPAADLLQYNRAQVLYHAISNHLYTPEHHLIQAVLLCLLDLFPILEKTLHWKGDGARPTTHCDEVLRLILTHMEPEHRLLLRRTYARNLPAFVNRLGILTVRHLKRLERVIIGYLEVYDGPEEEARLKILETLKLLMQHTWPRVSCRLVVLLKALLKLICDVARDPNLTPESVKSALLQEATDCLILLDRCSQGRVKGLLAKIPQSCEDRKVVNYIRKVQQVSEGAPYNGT
inactive: erlotinib -0.003 | [1] 0.037 | [2] 0.023 | [3] 0.047 | [4] 0.013 | [5] 0.012 | [6] -0.015 | [7] -0.028 | [8] 0.007 | IRAK-1-4 Inhibitor I 0.014 | ibrutinib 0.012 | [9] 0.016 | ralimetinib 0.019 | [10] -0.062 | [11] -0.004 | [12] -0.009 | [13] 0.018 | [14] -0.009 | [15] -0.015 | [16] -0.017

TPP2 (UniProt Q5VZU9)
inactive: erlotinib 0.043 | [1] -0.036 | [2] 0.086 | [3] -0.012 | [4] 0 | [5] 0.131 | [6] -0.013 | [7] 0 | [8] 0.066 | IRAK-1-4 Inhibitor I 0.005 | ibrutinib 0.073 | [9] -0.025 | ralimetinib -0.018 | [10] 0.046 | [11] -0.041 | [12] 0.056 | [13] 0.018 | [14] -0.049 | [15] -0.017 | [16] 0.061

TRIM33 isoform 2 (UniProt Q9UPN9)
UniProt Q9UPN9, sequence (Q9UPN9 whole entry, looked up): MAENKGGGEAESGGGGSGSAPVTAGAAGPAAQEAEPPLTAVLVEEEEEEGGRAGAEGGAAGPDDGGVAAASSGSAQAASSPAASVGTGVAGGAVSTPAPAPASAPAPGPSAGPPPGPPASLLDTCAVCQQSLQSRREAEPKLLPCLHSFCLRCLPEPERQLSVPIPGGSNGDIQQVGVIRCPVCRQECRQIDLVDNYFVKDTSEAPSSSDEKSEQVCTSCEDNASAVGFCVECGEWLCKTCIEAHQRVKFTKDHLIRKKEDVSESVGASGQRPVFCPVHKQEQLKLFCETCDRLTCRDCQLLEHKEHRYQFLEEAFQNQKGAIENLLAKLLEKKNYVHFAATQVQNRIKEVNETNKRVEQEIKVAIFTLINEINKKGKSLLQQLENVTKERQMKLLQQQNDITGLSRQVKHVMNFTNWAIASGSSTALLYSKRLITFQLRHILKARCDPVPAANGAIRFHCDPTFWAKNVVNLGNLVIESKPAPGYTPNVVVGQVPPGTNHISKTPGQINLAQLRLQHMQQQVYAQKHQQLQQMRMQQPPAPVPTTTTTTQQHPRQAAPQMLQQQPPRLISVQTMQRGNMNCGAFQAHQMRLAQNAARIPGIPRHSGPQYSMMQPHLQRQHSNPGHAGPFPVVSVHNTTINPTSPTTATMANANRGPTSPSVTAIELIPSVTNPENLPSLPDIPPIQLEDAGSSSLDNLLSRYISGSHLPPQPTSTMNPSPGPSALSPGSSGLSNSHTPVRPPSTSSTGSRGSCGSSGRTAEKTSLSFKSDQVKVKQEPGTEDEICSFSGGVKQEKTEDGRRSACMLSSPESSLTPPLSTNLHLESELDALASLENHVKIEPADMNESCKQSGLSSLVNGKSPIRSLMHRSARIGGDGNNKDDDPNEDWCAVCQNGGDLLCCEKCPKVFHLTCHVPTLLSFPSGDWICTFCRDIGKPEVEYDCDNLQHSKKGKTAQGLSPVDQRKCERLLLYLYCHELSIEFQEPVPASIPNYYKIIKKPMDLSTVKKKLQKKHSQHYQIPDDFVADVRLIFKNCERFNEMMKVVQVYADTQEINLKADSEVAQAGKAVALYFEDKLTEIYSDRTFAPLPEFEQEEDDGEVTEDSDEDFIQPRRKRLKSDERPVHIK
inactive: erlotinib 0.004 | [1] -0.016 | [2] 0.014 | [3] 0.004 | [4] -0.002 | [5] 0.003 | [6] 0.008 | [7] -0.03 | [8] 0.006 | IRAK-1-4 Inhibitor I -0.02 | ibrutinib 0.04 | [9] 0.006 | ralimetinib 0.024 | [10] 0.022 | [11] -0.026 | [12] 0.01 | [13] 0 | [14] -0.014 | [15] 0.019 | [16] 0.005

TRIM44 (UniProt Q96DX7)
UniProt Q96DX7, sequence (Q96DX7 whole entry, looked up): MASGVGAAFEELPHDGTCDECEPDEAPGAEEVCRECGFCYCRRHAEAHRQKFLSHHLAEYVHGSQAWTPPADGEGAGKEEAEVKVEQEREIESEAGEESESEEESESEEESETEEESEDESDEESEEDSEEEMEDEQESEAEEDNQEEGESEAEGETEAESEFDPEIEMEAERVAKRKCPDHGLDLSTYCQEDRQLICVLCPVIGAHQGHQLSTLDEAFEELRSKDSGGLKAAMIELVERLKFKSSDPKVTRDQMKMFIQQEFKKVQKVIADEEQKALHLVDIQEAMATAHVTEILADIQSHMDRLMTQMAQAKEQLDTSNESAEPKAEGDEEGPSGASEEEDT
inactive: erlotinib -0.066 | [1] 0.067 | [2] -0.016 | [3] -0.037 | [4] 0.057 | [5] -0.013 | [6] -0.038 | [7] 0.053 | [8] 0.072 | IRAK-1-4 Inhibitor I 0.043 | ibrutinib 0.031 | [9] 0.124 | ralimetinib 0.032 | [10] -0.013 | [11] -0.037 | [12] -0.021 | [13] -0.004 | [14] -0.044 | [15] 0.022 | [16] 0.086

TRAPPC12 (UniProt Q8WVT3)
UniProt Q8WVT3, sequence (Q8WVT3 whole entry, looked up): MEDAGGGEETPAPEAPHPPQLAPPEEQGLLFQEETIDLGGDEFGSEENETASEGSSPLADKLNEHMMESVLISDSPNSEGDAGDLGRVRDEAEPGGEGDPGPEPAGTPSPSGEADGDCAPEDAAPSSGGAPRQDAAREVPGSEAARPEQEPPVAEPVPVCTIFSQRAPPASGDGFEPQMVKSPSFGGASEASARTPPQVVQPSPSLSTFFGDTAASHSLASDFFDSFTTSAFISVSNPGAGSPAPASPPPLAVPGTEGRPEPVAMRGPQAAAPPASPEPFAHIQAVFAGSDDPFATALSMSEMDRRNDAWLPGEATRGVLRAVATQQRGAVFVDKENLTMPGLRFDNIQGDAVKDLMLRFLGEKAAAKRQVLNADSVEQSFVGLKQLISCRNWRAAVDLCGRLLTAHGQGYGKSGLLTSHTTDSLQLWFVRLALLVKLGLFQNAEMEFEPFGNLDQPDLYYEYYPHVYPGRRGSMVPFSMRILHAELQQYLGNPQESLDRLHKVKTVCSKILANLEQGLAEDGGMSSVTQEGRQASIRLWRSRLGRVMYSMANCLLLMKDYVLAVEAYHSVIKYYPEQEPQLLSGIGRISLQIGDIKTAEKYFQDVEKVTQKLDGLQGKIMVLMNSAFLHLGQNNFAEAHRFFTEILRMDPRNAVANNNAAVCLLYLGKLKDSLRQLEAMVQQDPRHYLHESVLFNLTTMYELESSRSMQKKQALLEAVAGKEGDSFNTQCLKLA
inactive: erlotinib -0.049 | [1] -0.01 | [2] -0.048 | [3] -0.047 | [4] -0.018 | [5] -0.005 | [6] -0.061 | [7] -0.003 | [8] -0.005 | IRAK-1-4 Inhibitor I 0.027 | ibrutinib 0.001 | [9] -0.011 | ralimetinib 0.064 | [10] 0.02 | [11] -0.014 | [12] -0.022 | [13] -0.003 | [14] 0.008 | [15] -0.001 | [16] 0.009

TOPBP1 (UniProt Q92547)
inactive: erlotinib 0.004 | [1] -0.056 | [2] -0.034 | [3] 0.018 | [4] 0.002 | [5] 0.003 | [6] -0.009 | [7] -0.134 | [8] 0.072 | IRAK-1-4 Inhibitor I -0.006 | ibrutinib 0.012 | [9] 0.003 | ralimetinib 0.011 | [10] 0.011 | [11] 0.006 | [12] -0.02 | [13] -0.01 | [14] -0.035 | [15] 0.041 | [16] 0.055

TUBA1C (UniProt Q9BQE3)
UniProt Q9BQE3, sequence (Q9BQE3 whole entry, looked up): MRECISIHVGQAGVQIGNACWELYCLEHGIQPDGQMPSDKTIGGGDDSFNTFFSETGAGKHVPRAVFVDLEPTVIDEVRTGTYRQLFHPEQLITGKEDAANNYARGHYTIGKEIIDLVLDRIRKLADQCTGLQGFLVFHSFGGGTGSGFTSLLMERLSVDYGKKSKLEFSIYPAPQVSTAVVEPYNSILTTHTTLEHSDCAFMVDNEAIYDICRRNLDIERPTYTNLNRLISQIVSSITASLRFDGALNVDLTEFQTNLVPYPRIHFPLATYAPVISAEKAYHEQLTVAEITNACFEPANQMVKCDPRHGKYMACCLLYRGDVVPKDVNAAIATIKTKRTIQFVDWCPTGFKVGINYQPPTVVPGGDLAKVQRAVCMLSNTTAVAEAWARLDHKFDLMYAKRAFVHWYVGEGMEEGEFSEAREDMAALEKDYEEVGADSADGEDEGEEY
inactive: erlotinib 0.007 | [1] -0.028 | [2] 0.044 | [3] -0.019 | [4] -0.012 | [5] 0.031 | [6] -0.077 | [7] -0.008 | [8] 0.014 | IRAK-1-4 Inhibitor I 0.04 | ibrutinib -0.001 | [9] 0.017 | ralimetinib 0.007 | [10] -0.043 | [11] 0.032 | [12] 0.015 | [13] -0.035 | [14] -0.012 | [15] 0.043 | [16] 0.009
